This is a sample that favours compounds with a hit; in the whole collection about 19% have one here.
DT40 TDP1 no CPT – qHTS for Inhibitors of human tyrosyl-DNA phosphodiesterase 1 (TDP1): qHTS in cells in absence of CPT; Potency, µM (titrated, usually from 46.2 µM), inactives show top-dose activity change, negative = growth inhibition, most hits filed as inhibitors; 15% of 420,000 active; DT40 Tdp1-/- hTDP1 cells, no CPT, ATP luminescence, 48 h; AID 686978, 2013; also: nearly all actives have a fitted effect of over 55% in size
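Cells were dispensed at 400 per well, compounds added by pin tool, plates incubated ≥48 hr at 37 °C, then CellTiter-Glo added for 30 min at room temperature before luminescence reading. Line: DT40 Tdp1-/- complemented with hTDP1; camptothecin omitted.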
HT1080NT lethal – kills 2HG-producing HT-1080-NT fibrosarcoma cells. HT-1080-NT fibrosarcoma viability, CellTiter-Glo ATP luminescence, 48 h. AID 686970. Potency, µM (highest dose often 46.1 µM), for the others: top-dose activity, negative = less viability, actives largely listed as cytotoxic. 1.6% of 360,000 active;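 also: NT is the 2HG producing partner of a matched IDH1 knockdown line; 0% = DMSO-treated cells and -100% = media-only wells without cells; nearly all actives have a fitted effect of over 55% in size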
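Toxicity toward the 2HG-producing NT line was scored as %Activity, normalised to DMSO and no-cell wells, from CellTiter-Glo luminescence after 48 hours' treatment.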
HT1080 IDH1KD tx – HT-1080 IDH1 knockdown cell toxicity (counter line). HT-1080 IDH1 knockdown viability, ATP luminescence, 48 h. Potency, µM (highest dose often 46.1 µM), for inactives: at the highest dose activity, negative = toxicity, actives largely listed as cytotoxic. 2% of 360,000 active. AID 686971;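 also: 0% = DMSO wells and -100% = cell-free medium wells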
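Using the IDH1-knockdown HT-1080 line run in the same batch and compound series as the NT line, viability after 48 h at 37 °C was determined by CellTiter-Glo luminescence and expressed as % activity.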
TDP1 cell CPT – DT40-hTDP1 cell growth loss with CPT; Potency, µM (doses to about 46.2 µM), for the others: top-dose activity change, negative = growth inhibition, usual class: inhibitors; chicken DT40 Tdp1-/-;hTDP1 cells + 20 nM CPT, ATP luminescence, 48 h; 12% of 420,000 active; also: nearly all actives have a fitted effect of over 55% in size
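Cell growth measured by CellTiter-Glo luminescence after a minimum 48 h, 37 C compound exposure with 20 nM CPT in Tdp1-knockout DT40 cells stably expressing hTDP1, seeded 400/well; qHTS titration format.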
KB-3-1 cytotox – kills parental KB-3-1 adenocarcinoma cells. KB-3-1 viability, CellTiter-Glo ATP luminescence, 72 h. Potency, µM (series often up to 46.1 µM), most hits filed as cytotoxic. 1.4% of 400,000 active; also: nearly all actives have a fitted effect of over 60% in size
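KB-3-1 cells, DMEM (no phenol red) + 10% FBS; compound by pin transfer, 72 h, 37 °C. Readout: CellTiter-Glo luminescence after 10 min. Data normalized, curve-fitted.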
KB-V1 MDR tox – kills drug-selected multidrug resistant KB-V1 cells; KB-V1 MDR cells viability, CellTiter-Glo, 72 h; Potency, µM (highest dose often 46.1 µM), hits mostly cytotoxic; 3.4% of 400,000 active; AID 1347076; also: nearly all actives have a fitted effect of over 60% in size
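Cytotoxicity via CellTiter-Glo luminescence after 72 h compound exposure at 37 degrees C. Cells: drug-selected KB-V1 line, DMEM phenol-red free plus 10% FBS. Compounds tested at multiple concentrations; normalized data fitted to concentration-effect curves.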
* = called active by the depositor; i = inactive; ? = inconclusive; · = no result given; [ ] = another dose, or the depositor's remark. Calls follow the shape of the dose curve; as a rule, active = well fitted curve in the direction sought with a large enough effect; inconclusive = small, poorly fitted or top-dose-only effect, or another doubt; inactive = no such curve, though single readings can be large; an effect the other way counts as inactive or inconclusive. Unless noted, % is scaled to controls: 0 for no effect and ±100 for the full control effect; potency is read from the fitted curve at half-maximal effect.

SMILES | DT40 TDP1 no CPT | HT1080NT lethal | HT1080 IDH1KD tx | TDP1 cell CPT | KB-3-1 cytotox | KB-V1 MDR tox
COC(=O)[C@@H]1C[C@@]2(Br)c3ccccc3N(S(=O)(=O)c3ccccc3)[C@H]2N1C(=O)OC | ? | 0% | 2% | ? | i | i
CCCCCCCCN1C(=O)[C@H](CC(=O)NCc2ccccc2)C[C@@]2(C(=O)OC)CCCCC=C12 | 15µM* | ? | ? | 16µM* | ? | ?
S=c1[nH]nc(COc2ccc(Cl)cc2)n1C1CCCCC1 | ? | ? | ? | ? | i | i
COc1cc(OC)c(C2C=C(c3ccc(C)cc3)Nc3c(C(=O)Nc4ccccc4)cnn32)cc1OC (configuration not stated) | ? | · | · | ? | i | i
COc1ccc(NS(=O)(=O)c2ccc3c(c2)n(C)c(=O)c(=O)n3C)cc1Cl | ? | · | · | -12% | i | ?
COc1cccc(N2CCN(C(=O)C3CCN(S(=O)(=O)c4c(C)noc4C)CC3)CC2)c1 | ? | · | · | -17% | i | i
COc1cc(C2C(=O)N(C3CCCCC3)CC(=O)N2C2CCCC2)ccc1OC(C)C (configuration not stated) | -11% | · | · | -13% | · | ·
CCCCN(CC)CCNC(=O)c1cc2c(C)nc3ccccc3c2o1 | 23µM* | -19% | -11% | 16µM* | i | i
Cc1ccsc1/C=N/Nc1nc(=O)[nH]nc1C | 15µM* | 23µM* | 21µM* | 21µM* | ? | ?
Cc1ccc(CSC2=Nc3ccccc3C3=NC(CC(=O)NC4CCCCC4)C(=O)N23)cc1 (configuration not stated) | 1.2µM* | · | · | 1.2µM* | · | ·
Cc1ccc(NS(=O)(=O)c2cc([N+](=O)[O-])ccc2N/N=C/c2sc(N3CCOCC3)nc2-c2ccccc2)c(C)c1 | 18µM* | -1% | 5% | 21µM* | i | i
O=S(=O)(c1ccccc1)N1CCC2(CCCN(c3ncccn3)C2)CC1 | ? | · | · | -4% | · | ·
COc1ccc(-c2cc(C(=O)Nc3c(C)nn(Cc4ccccc4)c3C)no2)cc1 | -28% | -27%[9.24 µM] | 16µM* | -23% | i | i
N#Cc1ccc(OS(=O)(=O)c2ccc(-c3ccon3)s2)cc1 | ? | -15% | 0% | 12µM* | i | i
COC(=O)c1c(-c2ccc(Cl)cc2)noc1N1CCN(c2ccccc2OC)CC1 | ? | · | · | ? | i | i
O=C(NC(NC1CCS(=O)(=O)C1)C(=O)c1ccccc1)c1ccc(Cl)cc1 (configuration not stated) | -9% | 10% | 11% | -16% | i | i
c1ccc(-c2ccc(Oc3cc(N4CCOCC4)nc(-c4ccccc4)n3)cc2)cc1 | ? | 0%[9.24 µM] | -23% | ? | i | i
Cc1nc(-c2ccc(NC(=O)C3CC3)cc2)cs1 | 18µM* | 13% | 1% | 23µM* | i | i
O=C(NCc1ccccn1)c1cc(-c2ccc(Cl)cc2)oc1C(F)(F)F | ? | -2% | -3% | ? | i | ?
CCOc1cc(/C=C/C(=O)OCC(=O)NCC2CCCO2)cc(Cl)c1OC (configuration not stated) | -23% | -7% | -1% | -11% | i | i
O=C(NCCc1ccccc1)/C(=C\c1cccc([N+](=O)[O-])c1)NC(=O)c1ccco1 | ? | 4% | 3% | ? | · | ·
CC(C)N(Cc1nc(-c2ccccc2)no1)C(=O)C(Cl)(Cl)Cl | -28% | -5% | -3% | 3% | i | i
CCOC(=O)C[C@@H]1OC2CCCCC2N1S(=O)(=O)c1ccc(C)cc1 (some centres not stated) | ? | -5% | -3% | 26µM* | i | ?
O=[N+]([O-])c1c(NCc2ccco2)ncnc1NCc1ccco1 | -4% | 16% | 7% | -4% | i | i
CC(NC(=O)Cc1cccs1)C(c1cccs1)N1CCN(c2ccccc2F)CC1 (configuration not stated) | ? | ? | -3% | 18µM* | i | i
SMILES | DT40 TDP1 no CPT | HT1080NT lethal | HT1080 IDH1KD tx | TDP1 cell CPT | KB-3-1 cytotox | KB-V1 MDR tox
CCCCCOc1ccc(/C=C/C(=O)Nc2sc3c(c2C(=O)OCC)CCC3)cc1OC | ? | · | · | -5% | i | i
O=C(Nc1ccnn1C1CCN(Cc2ccn[nH]2)CC1)c1ccccc1 | -1% | 7% | 0% | -6% | · | ·
COc1cccc(CNC(=O)c2ccc3c(c2)sc2nc(-c4ccccc4)cn23)c1OC | 5.8µM* | · | · | 9.2µM* | · | ·
COC(=O)c1cc(OCC(=O)Nc2ccc3c(c2)CCC3)cc(C(=O)OC)c1 | -12% | 0% | -4% | -5% | i | i
O=C(Nc1ccncc1)C1CCN(S(=O)(=O)c2ccc(Cl)c(C(F)(F)F)c2)CC1 | 15µM* | 2%[9.24 µM] | -18% | 16µM* | 5.8µM* | ?
COc1ccc(NS(=O)(=O)c2ccc3c(c2)NC(=O)CCS3)c(OC)c1 | · | · | · | · | i | i
O=C(N[C@H]1C/C=C\C[C@@H](CC(=O)N(CCO)Cc2ccccc2)C(=O)N2CCC[C@@H]2COC1=O)OCC1c2ccccc2-c2ccccc21 | 6.5µM* | 3% | 1% | 8.2µM* | i | i
Cc1ccc(-c2nnc(Nc3cccc(O)c3)c3ccccc23)cc1S(=O)(=O)NCC1CCCO1 (configuration not stated) | 23µM* | · | · | ? | ? | i
C=CCSc1nc2c(cnn2-c2ccccc2)c(=O)n1N | -28% | 2% | 1% | 5% | i | ?
Nn1cc(-c2ccccc2)nc1SCC(=O)NCCc1ccccc1 | ? | -7% | -15% | -12% | i | 23µM*
C=CCn1c(SCC(=O)Nc2sccc2C(N)=O)nc2ccc(Cl)cc2c1=O | 16µM* | ? | ? | 15µM* | ? | ?
